From ChEMBL document CHEMBL4513141, “CO-ADD screening of NIH (USA) - Clinical Collection” (2021) come the findings set out here.

The structures appear in SMILES notation. Entries with a potency or affinity are not part of this list.

This assay has as its system Staphylococcus aureus. To be noted: Concentration 20 uM; ASSAY_TEST Inhibition of Bacterial Growth; detection method Absorption (OD600); MEDIA CAMHB; plate type 384well; NBS; CORNING #3640; time 18 hr.
In the case of `CN(C)C(=O)Oc1ccc[n+](C)c1.[Br-]` [PYRIDOSTIGMINE BROMIDE], the Inhibition is on record as 10.54%.

As for `CN(C/C=C/C#CC(C)(C)C)Cc1cccc2ccccc12.Cl` [TERBINAFINE HYDROCHLORIDE], the Inhibition came to 10.26%. The same measure for `NC(Cc1cc(I)c(Oc2ccc(O)c(I)c2)c(I)c1)C(=O)O` (stereo unspecified) [RATHYRONINE]: 11.14%; for `Cc1ccc(O)c([C@H](CCN(C(C)C)C(C)C)c2ccccc2)c1.O=C(O)C(O)C(O)C(=O)O` [TOLTERODINE TARTRATE]: -0.49%. Take `CC(=CCC1=C(C)C(=O)c2ccccc2C1=O)CCCC(C)CCCC(C)CCCC(C)C` (stereo unspecified): the Inhibition amounted to 7.33%. The figure for `CC[C@]1(O)C[C@@H]2CN(CCc3c([nH]c4ccccc34)[C@@](C(=O)OC)(c3cc4c(cc3OC)N(C=O)[C@H]3[C@@](O)(C(=O)OC)[C@H](OC(C)=O)[C@]5(CC)C=CCN6CC[C@]43[C@@H]65)C2)C1.O=S(=O)(O)O` is 14.29%; for `C[C@@H]1O[C@@H](OC[C@H]2O[C@@H](Oc3c(-c4ccc(O)c(O)c4)oc4cc(O)cc(O)c4c3=O)[C@H](O)[C@@H](O)[C@@H]2O)[C@H](O)[C@H](O)[C@H]1O` [RUTIN] it is 17.86%; for `COc1nc(C)nc(Cl)c1NC1=NCCN1.Cl` [MOXONIDINE HYDROCHLORIDE] it is -14.16%. The figure for `O=C1N[C@H](C(=O)O)CS1` [PROCYSTEINE] is 10.52%. In the case of `CCCc1c(OCCCCc2nnn[nH]2)ccc(C(C)=O)c1O` [TOMELUKAST], the Inhibition was 5.76%. In the case of `CC1(C)S[C@@H]2[C@H](NC(=O)[C@H](N)c3ccc(O)cc3)C(=O)N2[C@H]1C(=O)O` [AMOXICILLIN], the Inhibition is given as 15.09%. In the case of `CC(=O)O[C@@]12CO[C@@H]1C[C@H](O)[C@@]1(C)C(=O)[C@H](O)C3=C(C)[C@@H](OC(=O)[C@H](O)[C@@H](NC(=O)OC(C)(C)C)c4ccccc4)C[C@](O)([C@@H](OC(=O)c4ccccc4)[C@H]21)C3(C)C`, the Inhibition came to 10.2%. The figure for `c1ccc2[nH]c(-c3cscn3)nc2c1` [THIABENDAZOLE] is 9.35%; for `Cc1cnc(NC(=O)C2=C(O)c3ccccc3S(=O)(=O)N2C)s1` [MELOXICAM] it is -0.24%. The same measure for `CCS(=O)(=O)CCn1c([N+](=O)[O-])cnc1C` [TINIDAZOLE]: 16.09%; for `C[C@]12CC[C@@H]3c4ccc(OS(=O)(=O)[O-])cc4CC[C@H]3[C@@H]1CCC2=O.[Na+]` [ESTRONE SODIUM SULFATE]: 8.52%; for `COc1cc(C(=O)NS(=O)(=O)c2ccccc2C)ccc1Cc1cn(C)c2ccc(NC(=O)OC3CCCC3)cc12` [ZAFIRLUKAST]: 36.84%. As for `Sc1ncnc2nc[nH]c12` [MERCAPTOPURINE ANHYDROUS], the Inhibition came to 22.75%. The same measure for `COC(=O)CCc1ccc(OCC(O)CNC(C)C)cc1.Cl` (stereo unspecified) [ESMOLOL HYDROCHLORIDE]: 16.29%. In the case of `NC(=O)N1c2ccccc2CC(=O)c2ccccc21` [OXCARBAZEPINE], the Inhibition amounted to 15.1%.

In the case of `COc1cc(C)nc(-n2nc(C)cc2OC)n1` [EPIRIZOLE], the Inhibition was 7.75%. `C[C@H](N[C@@H](CCc1ccccc1)C(=O)O)C(=O)N1CCC[C@H]1C(=O)O` [ENALAPRILAT ANHYDROUS]: the Inhibition is reported as -5.3%. The same measure for `CC(C)NCC(O)c1cc(O)cc(O)c1` (stereo unspecified) [METAPROTERENOL]: -6.69%. The same measure for `CC1(C)C[C@@H]1C(=O)N/C(=C\CCCCSC[C@H](N)C(=O)O)C(=O)[O-].[Na+]` [CILASTATIN SODIUM]: -4.51%; for `O=c1[nH]c(=O)n(C2CCCO2)cc1F` (stereo unspecified) [TEGAFUR]: 17.75%. The figure for `COc1cc2nc(N3CCN(C(=O)C4COc5ccccc5O4)CC3)nc(N)c2cc1OC` (stereo unspecified) [DOXAZOSIN] is 8.23%; for `Cl.O.O=C(c1ccc(F)cc1)C1CCN(CCn2c(=S)[nH]c3ccccc3c2=O)CC1` it is 2.33%; for `Cc1ccsc1C(=CCCN1CCC[C@@H](C(=O)O)C1)c1sccc1C.Cl` [TIAGABINE HYDROCHLORIDE] it is 12.29%. For `O=C1CCc2ccc(OCCCCN3CCN(c4cccc(Cl)c4Cl)CC3)cc2N1` [ARIPIPRAZOLE], the Inhibition is reported as -0.8%. The same measure for `NC(=O)N1c2ccccc2C=Cc2ccccc21` [CARBAMAZEPINE]: 10.71%. The figure for `CC(C)Oc1ccc2c(=O)c(-c3ccccc3)coc2c1` [IPRIFLAVONE] is 16.93%.

Broadly, the Inhibition is the relative decrease from the control value, in per cent.
